Experimental data published in PubChem BioAssay (EPA / NIEHS).
Where “and” joins values, the source holds several entries; their conditions need not be identical. Identical values can stand only once. Some structures have more than one record in an assay (separate samples or runs), and their calls can disagree. Calls of active or inactive are those of the source. The calls were made as follows: active = hit-call score of the fitted dose curve at least 0.9, where 1 is the maximum; inactive = score below 0.9.

Experiments:
[1] = read-out: Collagen I, COL1A1 (gene 1277); assay: BSK_MyoF_CollagenI: BioMAP Diversity Plus: MyoF Assay for Collagen I Biomarker Activity (AID 2284238); details: primary human lung fibroblasts
In short: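 Lung fibroblasts (human primary) dosed, 24 h; Collagen I by ELISA; positive-direction fit vs DMSO control. Parallel SRB total-protein staining (0.1% SRB, 10% TCA fixation, 560 nm) flags overt cytotoxicity.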

[2] = read-out: Collagen III, COL3A1 (gene 1281); assay: BSK_MyoF_CollagenIII: BioMAP Diversity Plus: MyoF Assay for Collagen III Biomarker Activity (AID 2284239); details: primary human lung fibroblasts
In short: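 ELISA read-out of collagen III from human lung fibroblasts after 24 h of chemical treatment. The DMSO control served as negative control and baseline, with values fitted in the positive direction.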

[3] = read-out: Interleukin 17F (IL17F), IL17F (gene 112744); assay: BSK_BT_xIL17F: BioMAP Diversity Plus: BT Assay for Interleukin 17F (IL17F) Biomarker Activity (AID 2284243); details: primary human B cells with PBMC
In short: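 Compound was added to co-cultures of human B cells and PBMC. After 24 hours, IL-17F released into the medium was measured with LumineX xMAP technology. Responses were then fitted upward relative to DMSO.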

[4] = read-out: Actin alpha 1 (ACTA1), ACTA1 (gene 58); assay: BSK_MyoF_ACTA1: BioMAP Diversity Plus: MyoF Assay for Actin alpha 1 (ACTA1) Biomarker Activity (AID 2284244); details: primary human lung fibroblasts
In short: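 alpha-SMA levels read by ELISA against DMSO baseline, 24 h post-dose, in primary human lung fibroblasts. Parallel cultures stained with 0.1% SRB after 10% TCA fixation (560 nm) to flag overt cytotoxicity.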

[5] = read-out: Interleukin 2 (IL2), IL2 (gene 3558); assay: BSK_BT_xIL2: BioMAP Diversity Plus: BT Assay for Interleukin 2 (IL2) Biomarker Activity (AID 2284245); details: primary human B cells with PBMC
In short: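 Secreted IL-2 was read by Luminex xMAP from B cells co-cultured with PBMC (human primary) 24 h post-dosing; activity was analysed as gain of signal relative to DMSO vehicle.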

[6] = read-out: Basic fibroblast growth factor (bFGF), FGF2 (gene 2247); assay: BSK_MyoF_bFGF: BioMAP Diversity Plus: MyoF Assay for Basic fibroblast growth factor (bFGF) Biomarker Activity (AID 2284246); details: primary human lung fibroblasts
In short: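 bFGF was measured by ELISA in primary human lung fibroblasts 24 h after chemical addition. Signal was analysed as positive-direction change relative to DMSO baseline.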

[7] = read-out: Collagen IV, COL4A1 (gene 1282); assay: BSK_MyoF_CollagenIV: BioMAP Diversity Plus: MyoF Assay for Collagen IV Biomarker Activity (AID 2284247); details: primary human lung fibroblasts
In short: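 Collagen IV quantified by ELISA in human lung fibroblast cultures 24 h after chemical treatment, with DMSO as baseline. Parallel SRB staining (0.1% SRB after TCA fixation, 560 nm) flags overt cytotoxicity.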

[8] = read-out: Plasminogen activator inhibitor-1 (PAI1), SERPINE1 (gene 5054); assay: BSK_MyoF_PAI1: BioMAP Diversity Plus: MyoF Assay for Plasminogen activator inhibitor-1 (PAI1) Biomarker Activity (AID 2284256); details: primary human lung fibroblasts
In short: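 Primary human lung fibroblasts are dosed and incubated 24 h. PAI-1 is then measured by ELISA, while parallel cultures undergo SRB staining for overt cytotoxicity. Increases over DMSO define activity.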

[9] = read-out: Monokine induced gamma interferon (MIG), CXCL9 (gene 4283); assay: BSK_KF3CT_MIG: BioMAP Diversity Plus: KF3CT Assay for Monokine induced gamma interferon (MIG) Biomarker Activity (AID 2284248); details: primary human keratinocytes with fibroblasts
In short: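 KF3CT system: keratinocyte/fibroblast co-culture, 24 h post-dose, MIG by ELISA; activity vs DMSO, positive fitting direction.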

[10] = read-out: Vascular cell adhesion molecule 1 (VCAM1), VCAM1 (gene 7412); assay: BSK_BF4T_VCAM1: BioMAP Diversity Plus: BF4T Assay for Vascular cell adhesion molecule 1 (VCAM1) Biomarker Activity (AID 2284249); details: primary human bronchial epithelial cells with fibroblasts
In short: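 Cell-surface VCAM-1 quantified by ELISA after 24 h chemical exposure of human bronchial epithelial/dermal fibroblast co-cultures, with SRB staining in parallel wells for cytotoxicity; DMSO baseline, positive-direction fitting.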

[11] = read-out: Collagen I, COL1A1 (gene 1277); assay: BSK_hDFCGF_CollagenI: BioMAP Diversity Plus: hDFCGF Assay for Collagen I Biomarker Activity (AID 2284250); details: primary human foreskin fibroblasts
In short: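 Collagen I quantified by ELISA 24 h after chemical dosing of human dermal fibroblast primary cells, with parallel SRB staining (0.1%, TCA-fixed, 560 nm) for overt cytotoxicity.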

[12] = read-out: Interferon-inducible T-cell alpha chemoattractant (ITAC), CXCL11 (gene 6373); assay: BSK_hDFCGF_ITAC: BioMAP Diversity Plus: hDFCGF Assay for Interferon-inducible T-cell alpha chemoattractant (ITAC) Biomarker Activity (AID 2284251); details: primary human foreskin fibroblasts
In short: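 Chemical dosing of primary human foreskin fibroblast cultures preceded ELISA measurement of I-TAC at 24 h. Response was analysed in the positive direction using DMSO as baseline, while parallel SRB staining measured cytotoxicity.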

[13] = read-out: Plasminogen activator inhibitor-1 (PAI1), SERPINE1 (gene 5054); assay: BSK_KF3CT_PAI1: BioMAP Diversity Plus: KF3CT Assay for Plasminogen activator inhibitor-1 (PAI1) Biomarker Activity (AID 2284252); details: primary human keratinocytes with fibroblasts
In short: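 PAI-1 levels quantified by ELISA after 24 h compound exposure of primary human skin keratinocytes co-cultured with fibroblasts. Activity is the gain relative to DMSO; cytotoxicity tracked in parallel cultures via SRB staining.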

[14] = read-out: Interleukin-8 (IL8), CXCL8 (gene 3576); assay: BSK_KF3CT_IL8: BioMAP Diversity Plus: KF3CT Assay for Interleukin-8 (IL8) Biomarker Activity (AID 2284254); details: primary human keratinocytes with fibroblasts
In short: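 Chemicals were added to co-cultured human keratinocytes and foreskin fibroblasts, incubated 24 h, then IL-8 was quantified by ELISA. Cytotoxicity was tracked by sulforhodamine B total-protein staining in parallel cultures.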

[15] = read-out: Macrophage Inflammatory Protein-1 Alpha (MIP1a), CCL3 (gene 6348); assay: BSK_IMphg_MIP1a: BioMAP Diversity Plus: IMphg Assay for Macrophage Inflammatory Protein-1 Alpha (MIP1a) Biomarker Activity (AID 2284255); details: primary human endothelial cells with macrophages
In short: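 MIP-1a protein levels were quantified by ELISA after 24 h treatment of human endothelial cell–macrophage co-cultures, compared with DMSO. Parallel cultures were fixed with TCA and stained with 0.1% SRB to gauge overt cytotoxicity.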

[16] = read-out: CD69, CD69 (gene 969); assay: BSK_IMphg_CD69: BioMAP Diversity Plus: IMphg Assay for CD69 Biomarker Activity (AID 2284257); details: primary human endothelial cells with macrophages
In short: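 Readout is ELISA for CD69 in primary human venular endothelial cell/macrophage co-culture, taken at 24 h post-dosing. SRB staining of parallel cultures gauged overt cytotoxicity; signal increase versus DMSO defined activity.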

[17] = read-out: Eotaxin 3, CCL26 (gene 10344); assay: BSK_BF4T_Eotaxin3: BioMAP Diversity Plus: BF4T Assay for Eotaxin 3 Biomarker Activity (AID 2284258); details: primary human bronchial epithelial cells with fibroblasts
In short: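 ELISA measurement of Eotaxin-3 after 24 h chemical exposure in a bronchial epithelial/dermal fibroblast co-culture, with DMSO as baseline. Parallel SRB staining (0.1% SRB after 10% TCA fixation, 560 nm) flagged overt cytotoxicity.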

[18] = read-out: Monocyte Chemoattractant Protein-1 (MCP1), CCL2 (gene 6347); assay: BSK_BF4T_MCP1: BioMAP Diversity Plus: BF4T Assay for Monocyte Chemoattractant Protein-1 (MCP1) Biomarker Activity (AID 2284259); details: primary human bronchial epithelial cells with fibroblasts
In short: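 MCP-1 ELISA readout taken 24 h after dosing in the BF4T system (bronchial epithelial cells plus dermal fibroblasts). Parallel SRB total-protein staining flagged cytotoxicity; DMSO served as baseline, positive fitting direction.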

Measured: AC50

Cc1ccc(S(=O)(=O)C(I)I)cc1
active: [1] 8.3 µM | [2] 10.5 µM | [3] 2.77 µM | [4] 7.35 µM | [5] 4.47 µM | [6] 12.5 µM | [7] 7.25 µM | [8] 8.61 µM

CC(C)(C)c1cc(CCC(=O)NCCCCCCNC(=O)CCc2cc(C(C)(C)C)c(O)c(C(C)(C)C)c2)cc(C(C)(C)C)c1O
active: [3] 5.33 µM | [5] 1.36 µM
inactive: [1] | [2] | [4] | [6] | [7] | [8]

O=C1C=CC(=O)N1c1ccc(Cc2ccc(N3C(=O)C=CC3=O)cc2)cc1
active: [1] 2.69 µM | [2] 3.46 µM | [3] 2.45 µM | [4] 2.79 µM | [5] 4.5 µM | [6] 5.53 µM | [7] 1.99 µM | [8] 5.09 µM

CN(C(=O)C(F)(F)C(F)(F)C(F)(F)F)[Si](C)(C)C
inactive: all assays above

O=C1c2c(O)ccc(Nc3ccc(CCO)cc3)c2C(=O)c2c([N+](=O)[O-])ccc(O)c21
active: [1] 28.9 µM | [2] 30.2 µM | [3] 35.3 µM | [4] 25.6 µM | [7] 34.1 µM | [8] 32.3 µM
inactive: [5] | [6]

Brc1nc2ccccc2s1
active: [5] 0.431 µM
inactive: [1] | [2] | [3] | [4] | [6] | [7] | [8]

CCN(CC)c1ccc2c(c1)Oc1cc(N(CC)CC)ccc1C21OC(=O)c2ccccc21
inactive: [1] | [2] | [3] | [4] | [5] | [6] | [7] | [8]

NC(=O)C(F)(F)C(F)(F)C(F)(F)C(F)F
inactive: all assays above

O=C(Cl)C(F)(F)C(F)(F)C(F)(F)C(F)(F)C(F)(F)C(F)(F)F
inactive: all assays above

CC(C)CCCC(C)CCO (stereo unspecified)
inactive: [3] | [5] | [6] | [7] | [8]
active: [1] 31.6 µM | [2] 35.3 µM | [4] 30.9 µM

O=C=Nc1cccc2c(N=C=O)cccc12
inactive: [1] | [2] | [3] | [4] | [5] | [6] | [7] | [8]

CC1=CC2C3C=CC(C3)C2C1C (stereo unspecified)
inactive: [1] | [2] | [3] | [4] | [5] | [6] | [7] | [8]

CCN(CC)c1ccc(C=O)c(O)c1
inactive: [1] | [2] | [3] | [4] | [5] | [6] | [7]
active: [8] 20 µM

CCN(CC)c1ccc(C=O)cc1
inactive: [1] | [2] | [3] | [4] | [5] | [6] | [7] | [8]

Cc1cnccn1
inactive: [1] | [2] | [3] | [4] | [5] | [6] | [7] | [8]

C[C@]12CC[C@H]3C(=CCc4cc(O)ccc43)[C@@H]1CCC2=O
inactive: [1] | [2] | [4] | [5] | [6] | [7] | [8]
active: [3] 20 µM

O=C(c1ccccc1)c1ccc(O)cc1O
inactive: [1] | [2] | [3] | [4] | [5] | [6] | [7] | [8]

Cc1cc(O)c(C(C)(C)C)cc1C(C)(C)C
active: [1] 4.19 µM | [2] 5.41 µM | [3] 27.3 µM | [4] 3.74 µM | [5] 31.2 µM | [6] 5.37 µM | [7] 4.74 µM | [8] 7.48 µM

CCN=C1C=CC(=C(c2ccc(N(CC)CC)cc2)c2ccc(N(CC)CC)cc2)c2ccccc21
active: [9] 2.63 µM and 2.31 µM | [12] 704 nM and 1.12 µM | [13] 1.64 µM and 1.56 µM | [14] 2.34 µM
inactive: [11] | [14]

NC(=O)C(F)(F)C(F)(F)C(F)(F)C(F)(F)C(N)=O
inactive: all assays above

CCN(CC)c1ccc(N=Nc2ccccc2)cc1
active: [1] 20 µM | [3] 31 µM | [4] 23.8 µM | [5] 32.6 µM | [7] 9.37 µM
inactive: [2] | [6] | [8]
